High-throughput results deposited in PubChem by National Center for Advancing Translational Sciences (NCATS).
An excerpt weighted towards active compounds, which were near 6.9% of everything screened.
MCF10A rereplic: induces DNA re-replication in MCF 10a normal breast cells. 350,000 compounds, 2.9% hits. MCF 10A DNA re-replication, Hoechst nuclear intensity, 48 h. Potency, µM (highest dose often 46.1 µM), for inactives: at the top dose activity, positive = re-replication, most hits filed as activators. AID 624296; further: potency means the concentration at half of the fitted maximal effect; % of control where 0% means no effect; nearly all actives have a fitted effect of over 50% in size
SW480 rerep: DNA re-replication induction in SW480 cells; SW480 DNA re-replication, Hoechst DNA content imaging, 48 h; Potency, µM (top dose mostly 46.1 µM), without a hit: at the highest dose re-replication activation, actives largely listed as activators; 340,000 compounds, 1.8% hits; further: potency means the concentration at half of the fitted maximal effect; % of control where 0% means no effect; nearly all actives have a fitted effect of over 55% in size
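DNA re-replication was detected as more nuclei of elevated Hoechst intensity after 48 hr exposure to compound (23 nL pinned per well of 250 cells).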
Vif-A3G inh: blocks the Vif interaction with human APOBEC3G | 410,000 compounds, 0.076% hits | Potency, µM (top dose mostly 46.1 µM), without a hit: at the highest dose activity, negative = active, usual class: inhibitors | Q9HC16 | HeLa A3G-eYFP + Vif (tagged APOBEC3G with the HIV-1 protein that degrades it), YFP fluorescence, overnight | AID 602310; further: potency means the concentration at half of the fitted maximal effect; on the % scale 0 is the no-effect control and ±100 the full control effect; nearly all actives have a fitted effect of over 60% in size
Target sequence (Q9HC16 whole entry, looked up): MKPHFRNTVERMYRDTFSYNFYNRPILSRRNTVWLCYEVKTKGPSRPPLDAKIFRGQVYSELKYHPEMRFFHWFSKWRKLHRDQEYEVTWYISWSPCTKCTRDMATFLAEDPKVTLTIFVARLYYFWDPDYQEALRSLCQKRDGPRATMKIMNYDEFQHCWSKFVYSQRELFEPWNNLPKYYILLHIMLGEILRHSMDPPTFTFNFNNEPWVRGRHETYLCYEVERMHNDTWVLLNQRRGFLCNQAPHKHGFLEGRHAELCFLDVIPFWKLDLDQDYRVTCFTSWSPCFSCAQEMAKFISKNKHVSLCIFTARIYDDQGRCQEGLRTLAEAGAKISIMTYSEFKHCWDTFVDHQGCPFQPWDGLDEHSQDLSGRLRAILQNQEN
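Read-out is eYFP fluorescence (Ex 488/Em 500-530) from Vif-expressing HeLa A3G-eYFP cells; more signal means A3G escaped Vif-mediated degradation. Cells plated overnight, compound pinned in, incubated overnight at 37 deg C.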
Vif-A3F inh: inhibitors of Vif-A3F interaction; HeLa A3F-eYFP + Vif (tagged APOBEC3F with the HIV-1 protein that degrades it), YFP fluorescence increase; Potency, µM (top dose mostly 46.1 µM), for inactives: at the highest dose activity, negative = active; 390,000 compounds, 0.2% hits; further: potency means the concentration at half of the fitted maximal effect; % of control where 0% means no effect; nearly all actives have a fitted effect of over 65% in size
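Fluorescence increase (Ex 488/Em 500-530) after overnight compound treatment at 37 deg C flags inhibition of Vif-driven A3F-eYFP loss in stable HeLa A3F-eYFP/Vif cells seeded overnight beforehand.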
Giardia killer: Giardia lamblia killing. 340,000 compounds, 0.15% hits. AID 540267. activity change, % at 7.66 µM, hits read low. Giardia lamblia trophozoite viability; in the data active means activity change below about -80%; inconclusive means between about -30% and that limit;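 further: parasites exposed to compound for two days anaerobically before the ATP read; on the % scale 0 is the no-effect control and ±100 the full control effect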
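Luminescence from cellular ATP indicates surviving trophozoites (100 cells/well) following 48 hrs anaerobic compound treatment at 37 deg C; signal develops 15-30 min at room temperature.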
IL1B secr inh: blocks inflammasome-driven IL-1 beta release. THP-1 LPS/ATP IL-1B secretion, AlphaLISA, 16 h; active compounds read low. activity change, % at 57.5 µM. 360,000 compounds, 4.7% hits; in the data active means activity change below about -50%; inconclusive means mostly about -30% to -49%; further: on the % scale 0 is the no-effect control and ±100 the full control effect
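Secreted IL-1B measured by AlphaLISA bead assay after 16 h compound exposure of THP-1 cells; compounds (final up to 57.5 uM) added 1 h before LPS (250 ng/mL) and ATP (1.25 mM) stimulation; lower signal means less secretion.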
Active calls of the source: *; ? = inconclusive; / = no result shown; [ ] = dose if it differs, or a comment. Unless noted, the call rests on the fitted dose curve; in most records, active means well fitted curve in the direction sought with a large enough effect; inconclusive means small, poorly fitted or top-dose-only effect, or another doubt; inactive means no such curve, though single readings can be large; an effect the other way counts as inactive or inconclusive.

SMILES	MCF10A rereplic	SW480 rerep	Vif-A3G inh	Vif-A3F inh	Giardia killer	IL1B secr inh
Cc1ccc(-c2nc3sc(C#N)c(N)n3c(=O)c2C#N)cc1	-0.6%	-8.1%	-6.4%	6.31µM*	-6.0	33.5
c1ccc(-c2cc3nc(NCc4cccs4)nc(NCc4ccc5occc5c4)c3s2)cc1	/	/	?	/	/	-88.7*
O=C(N/N=C/c1ccc(Br)cc1)c1ccccc1-n1cccc1	?	13µM*	?	-7.7%	4.0	32.1
CC(=O)N1CCc2cc(Br)cc(S(=O)(=O)CCC(=O)Nc3ccc(C)cc3Cl)c21	/	/	-0.1%	-0.9%	/	/
COc1ccc(CC2(CO)CCN(C(C)Cc3ccc(Cl)cc3)CC2)cc1 (centres undefined)	25.1%	25.1%	2.8%	-26.8%	24.9	-67.0*
O=C(N/N=C(\c1ccccc1)c1cccnc1)c1cccc(F)c1	?	?	-17.0%	-1.0%	-14.2	-95.5*
CCN(CC)CC(=O)c1c(C)n(C)c2ccc(OC)cc12	/	/	2.3%	/	/	/
COc1ccc(NC(=O)Cn2nnc(C(=O)NCc3ccccc3)c2N)c(OC)c1	16.4µM*	?	-21.4%	-4.8%	23.6	29.6
Cc1cccc2c1NC(=O)C21N2CCCC2C(C(=O)c2ccc3ccccc3c2)C12C(=O)Nc1ccccc12 (centres undefined)	?	?	0.0%	-0.5%	6.5	-17.9
O=C(C[n+]1ccccc1Cl)c1ccc(O)c(O)c1	/	/	1.3%	/	/	/
Cc1ccc(C(=O)Nc2cccc(C(=O)OCc3cc(=O)n4c5c(sc4n3)CCCC5)c2)cc1	/	/	-0.2%	-5.8%	/	/
CN(C)/C=N/c1ncc(C(=O)c2ccccc2)s1	257.5%[0.0737 µM]	-11.8%	1.9%	-0.9%	19.0	-6.0
COc1ccccc1C(OC(=O)c1cccs1)C(=O)NCC1CCCO1 (centres undefined)	-10.3%	-13.7%	1.0%	-6.6%	-9.7	5.5
COc1ccccc1C1(CCN=Cc2ccc(N(C)C)cc2)CCOC(C)(C)C1 (centres undefined)	2.2%	?	-0.5%	1.4%	-10.8	-64.2*
Cc1cccc(C)c1NC(=O)COC(=O)c1ccc2[nH]c3c(c2c1)CCCC3	18.4µM*	?	-17.4%	?	41.1	-2.8
COc1cccc(/C=C/c2nc(C#N)c(N3CCCCC3)o2)c1	/	/	-0.4%	7.8%	/	/
Oc1cc2cc(-c3csc(-c4ccc(F)cc4)n3)ccc2[nH]1	/	/	3.7%	/	/	/
O=C(NC1CC1)c1c(O)c2ccccc2[nH]c1=O	?	-11.7%	-3.1%	-0.4%	3.5	-61.3*
COc1ccc2cc3c(N)nn(C(=O)c4ccc(F)cc4Cl)c3nc2c1	/	/	-0.1%	0.1%	/	/
COc1ccc(NS(=O)(=O)c2cnc(N)nc2)cc1Cl	/	/	-18.2%	0.0%	/	/
COc1ccc(-c2sc(C(=O)c3ccc(Cl)cc3Cl)cc2CC(=O)O)cc1	11.6µM*	8.6%	?	?	-0.2	32.3
CC(C)CCn1c(=O)c2cccnc2n(CC(=O)Nc2ccccc2F)c1=O	/	/	2.0%	-14.7%	/	/
COc1ccc(C(=O)CC(Nc2ccc([N+](=O)[O-])cc2)c2ccc(Cl)cc2)cc1 (centres undefined)	12.8%	?	7.5%	-5.5%	-11.0	-52.7*
Cc1ccc(CSC2=NS(=O)(=O)c3ccccc32)cc1	/	/	-19.9%	/	-10.4	/
Cc1cc(/C=C2\SC(=S)N(Cc3ccco3)C2=O)c(C)n1-c1ccccc1	5.8µM*	-1.6%	?	20µM*	-20.8	-25.5
O=C1CC2(CCN(C(=O)c3ccc(Br)cc3)CC2)Oc2ccccc21	-0.5%	-7.9%	-0.2%	-3.2%	-17.2	-51.5*
Cc1onc(-c2ccccc2)c1C(=O)Nc1sc2c(c1C#N)CCC2	?	?	-20.5%	-18.1%	4.9	33.4
